According to PubChem BioAssay AID588342 (National Center for Advancing Translational Sciences (NCATS), 2011):
Out of some 360,000 compounds screened, about 25,000 (6.9%) were called active. Not shown: some 9% with an inconclusive outcome. What follows is part of a selection rich in actives, with near analogues and random picks from the rest. Unmarked numbers belong to inactive results. Calls follow the shape of the dose curve; as a rule, active = well fitted inhibition curve with a large enough effect; inconclusive = small, poorly fitted or top-dose-only effect; inactive = flat fitted curve, though single readings scatter.

biological target: Luciferin 4-monooxygenase (Photinus pyralis) (UniProt P08659); test: qHTS profiling assay for firefly luciferase inhibitor/activator using purifed enzyme and Km concentrations of substrates (counterscreen for miR-21 project); settings: purified FLuc, luminescence inhibition; series mostly up to 57.5 µM; activity change, negative = inhibition: at the top concentration; also: nearly all actives have a fitted effect of over 55% in size;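 as to activity change, negative = inhibition: plate controls were vehicle for no effect and reference inhibitor for full effect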
Summary of the method: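 Purified P. pyralis luciferase, 10 nM final, with Km-level 10 uM D-luciferin and 10 uM ATP in 50 mM Tris acetate pH 7.5, 10 mM Mg acetate, 0.01% Tween-20, 0.05% BSA; 6-point qHTS titration about 60 µM downward; luminescence read.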
Potency is read from the fitted curve at half-maximal effect.

Chain of Luciferin 4-monooxygenase (Photinus pyralis) (P08659 whole entry, looked up): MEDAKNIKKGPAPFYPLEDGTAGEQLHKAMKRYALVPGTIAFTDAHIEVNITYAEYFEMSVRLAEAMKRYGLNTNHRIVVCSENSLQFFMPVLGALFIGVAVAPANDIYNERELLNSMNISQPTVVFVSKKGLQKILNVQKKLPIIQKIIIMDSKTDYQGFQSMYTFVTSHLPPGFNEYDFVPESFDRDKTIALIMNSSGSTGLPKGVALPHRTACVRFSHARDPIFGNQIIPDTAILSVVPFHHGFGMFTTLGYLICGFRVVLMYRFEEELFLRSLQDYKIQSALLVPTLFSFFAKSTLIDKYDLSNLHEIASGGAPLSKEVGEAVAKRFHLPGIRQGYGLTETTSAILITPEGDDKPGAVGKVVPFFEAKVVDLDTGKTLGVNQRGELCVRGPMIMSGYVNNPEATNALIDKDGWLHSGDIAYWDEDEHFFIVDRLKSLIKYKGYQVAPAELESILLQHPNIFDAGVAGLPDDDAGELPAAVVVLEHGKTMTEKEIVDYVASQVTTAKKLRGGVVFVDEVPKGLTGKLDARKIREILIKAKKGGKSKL

SMILES	activity change, negative = inhibition [%]	Potency
O=C1Nc2cc(C(=O)N3CCC(N4CCCCC4)CC3)ccc2S/C1=C\c1ccccc1	-1.4	
Cc1c(Cl)cccc1-c1ccc(CNCCCSc2nnnn2C)o1	-8.45	
Cc1nc2nc(SCC(=O)NC3CCC(C)CC3)nn2c(C)c1Cc1ccccc1Cl (stereo unspecified)	-17.6	
NC(CSC12CC3CC(CC(C3)C1)C2)C(=O)O (stereo unspecified)	2.42	
COc1ccc([C@H]2CC(=O)C=C(/C=C/c3ccccc3)C2)cc1	-29.8	
CCS(=O)(=O)c1nc(S(=O)(=O)c2ccc(C)cc2)c(NCc2ccc(Cl)cc2)s1	-6.34	
COc1ccc(Cn2c(=O)n(-c3ccccc3C)c(=O)c3c4c(sc32)CN(C(C)=O)CC4)cc1	3.07	
O=C(COC(=O)c1cc(S(=O)(=O)N2CCOCC2)ccc1Cl)NCCc1ccccc1	4.26	
CC(=O)N1CCCc2cc(S(=O)(=O)N3CCC(C(=O)NC4CCCCC4)CC3)ccc21	-3.81	
CCCC(NCC(=O)Nc1ccccc1C(=O)NC1CC1)c1ccccc1 (stereo unspecified)	-1.4	
O=C(N/N=C/c1c[nH]c2ccccc12)c1ccccc1O		6.01 µM (active)
Cc1ccccc1NC(=O)Cc1nc(COC(=O)c2cccnc2Cl)cs1	5.2	
COc1ccc(Cl)cc1NC(=O)CN(C)C(=O)c1ccc2n[nH]nc2c1	4.74	
Cc1ccc(NC(=S)NCc2ccccc2Cl)c(C)c1	-7.17	
Cc1ccccc1CN1CCN(C(=O)c2cccc(F)c2)CC1	4.88	
CCNC(=S)NNC(=O)c1ccc2ncccc2c1	-6.07	
CCOc1ccc(/C=C(\C#N)c2nc3ccccc3c(=O)[nH]2)cc1OC	-4.72	
CCc1cccc(NC(=O)CN(c2ccc(C)c(C)c2)S(=O)(=O)c2ccsc2C(=O)OC)c1	-0.926	
CC(C)c1ccc(NC(=O)NC2CCCCC2)cc1		6.75 µM (active)
O=C(CCc1ccccc1F)N1CCN(c2ccccc2)CC1	3.75	
Cc1ccc(S(=O)(=O)c2ccc(Cl)cc2)cc1S(=O)(=O)NC(C(=O)O)C(C)C (stereo unspecified)	-1.66	
Cc1cccc(N(C(=O)c2sc(C)nc2C)C(C(=O)NCC2CCCO2)c2ccccc2)c1 (stereo unspecified)	-0.32	
CCOc1ccc(N/C=C/C(=O)c2ccccc2)cc1		0.269 µM (active)
CCOc1ccc(OCC)c(NC(=O)CN(c2ccc(C)cc2)S(=O)(=O)c2c(C)n[nH]c2C)c1	-2.42	
Cc1oc(-c2ccccc2)nc1Cn1c(SCc2cccc(C(F)(F)F)c2)nc2cccnc21	-14.9	
O=C(Nc1nnc(C2CC2)s1)c1ccccn1		10.7 µM (active)

SMILES	activity change, negative = inhibition [%]	Potency
CCN(CC)CCn1c(/N=C/c2cc(Br)ccc2O)nc2ccccc21	1.48	
O=C(COc1ccccc1)Nc1nonc1NC(=O)COc1ccccc1		7.57 µM (active)
COc1ccc(C(=O)OC(C)C(=O)NC2CCCC2)cc1S(=O)(=O)N1CCOCC1 (stereo unspecified)	0.5	
Cc1ccc(NC(=O)CN(C)C(=O)Cn2nnc(-c3ccccc3)n2)cc1	1.45	
O=C(C1CCC(Cn2c(=O)c3sccc3n(Cc3ccccc3F)c2=O)CC1)N1CCCCC1 (stereo unspecified)	-10.1	
Cc1nc(C)c(-c2csc(NCCc3ccccc3)n2)s1		16.9 µM (active)
COc1ccccc1N1CCN(c2ccc(=O)n(CC(=O)NCc3ccc(OC(C)C)cc3)n2)CC1	-8.85	
CCC(NC(=O)c1ccccc1NC(=O)c1ccccc1)C(=O)NNC(=O)CSc1nc2ccccc2o1 (stereo unspecified)	-17.4	
CC(C)(C)c1ccc(C(=O)NCCC(=O)NCc2ccco2)cc1	-13.9	
COc1cccc(OC)c1C(=O)Nc1ccc2c(c1)n(C)c(=O)n2C	3.13	
COc1ccccc1C(=O)NC(=O)COC(=O)c1ccco1	12.2	
CCn1nccc1C(=O)Nc1ccc(Cl)c(Cl)c1		21.3 µM (active)
O=C(Cc1ccccc1)Nc1sc2c(c1C(=O)Nc1ccc(Br)cc1)CCC2	-3.93	
CCOc1ccc(Nc2c(S(=O)(=O)c3ccccc3)cnc3ccccc23)cc1	-10.5	
O.O.O.O=S(=O)([O-])OC[C@H]1O[C@@H](O[C@]2(COS(=O)(=O)[O-])O[C@H](OS(=O)(=O)[O-])[C@@H](OS(=O)(=O)[O-])[C@@H]2OS(=O)(=O)[O-])[C@H](OS(=O)(=O)[O-])[C@@H](OS(=O)(=O)[O-])[C@@H]1OS(=O)(=O)[O-].[Al]	3.26	
CC(C)CC(NS(=O)(=O)c1ccc2c(c1)oc(=O)n2C)C(=O)NCc1ccccc1Cl (stereo unspecified)	-5.21	
CCn1ncc(C2=NOC(C(=O)Nc3ccccc3C(=O)OC)C2)c1C (stereo unspecified)	-0.901	
CC(=O)c1ccc(N2Cc3ccccc3C2)cc1		10.7 µM (active)
COc1ccccc1N=Cc1c(O)c2ccccc2oc1=O		1.9 µM (active)
COc1cccc(CNC(=O)c2ccc3c(c2)N(Cc2ccc(C(F)(F)F)cc2)C(=O)c2ccccc2S3)c1OC	-4.21	
COc1ccc(SCc2cc(=O)c3ccc(C)c(C)c3[nH]2)cc1	-9.1	
Cc1cccc(C(=O)N2c3nc(-c4ccco4)nn3C3(CCCCC3)[C@@H]3CCCC[C@@H]32)c1	-9.38	
CCC(=O)N1CCc2cc(S(=O)(=O)NC(C(=O)NCCc3ccc(C)cc3)C(C)C)ccc21 (stereo unspecified)	-4.06	
Cc1cc(Cl)ccc1OCc1nc(-c2ccncc2)no1		10.7 µM (active)
Cc1ccc(O)c(NC(=O)CCS(=O)(=O)c2nc(-c3ccc4c(c3)OCO4)cc(C(F)(F)F)n2)c1	1.61	
